Results on four compounds are retold here after PubChem BioAssay (EPA / NIEHS).

Assay [1] is described as follows: ATG_PBREM_CIS: Attagene CIS-FACTORIAL HepG2 Assay for human Phenobarbital-responsive Enhancer Module (PBREM) (AID 2282955). Particulars: HepG2 PBREM cis-reporter, Attagene multiplexed transcription; actives raise or lower the signal. Summed up:
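Fluorescence of labelled reporter cDNA fragments, resolved by capillary electrophoresis, gives mRNA induction in transfected HepG2 cells treated for 24 h; DMSO serves as negative control and baseline.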

Assay [2] has as its target Paired box protein Pax-6 (Homo sapiens) (UniProt P26367). The assay can be described thus: ATG_Pax6_CIS: Attagene CIS-FACTORIAL HepG2 Assay for human Paired Box 6 (PAX6) (AID 2282956). Particulars: HepG2 CIS-FACTORIAL PAX6 reporter transcription, RNA readout; actives raise or lower the signal. Summed up: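 Multiplexed cis-reporter HepG2 system; 24 h treatment; reporter mRNA read by RT-PCR/CE fluorescence; bidirectional fit vs DMSO.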

Assay [3] in a line: ATG_PXRE_CIS: Attagene CIS-FACTORIAL HepG2 Assay for human Pregnane X Receptor Element (PXRE) (AID 2282957). Particulars: HepG2 Attagene CIS-FACTORIAL PXRE reporter, mRNA; actives raise or lower the signal. Summed up: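 Cells: HepG2, transiently transfected reporter units under cis promoter control. Exposure: 24 h. Detection: reporter mRNA via RT-PCR/CE fluorescence; bidirectional fitting, DMSO-referenced.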

A short description of assay [4]: ATG_PPRE_CIS: Attagene CIS-FACTORIAL HepG2 Assay for human Peroxisome Proliferator-activated Response Element (PPRE) (AID 2282958). Particulars: HepG2 PPRE cis-element reporter, Attagene transcription factor profiling; actives raise or lower the signal. In outline: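 Cells are first transfected transiently with the multiplexed reporter library, then dosed for 24 h. Total RNA is reverse-transcribed, amplified, fluorescently end-labeled and HpaI-cut before capillary electrophoresis; activity is fitted bidirectionally against DMSO controls.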

Assay [5] can be described thus: ATG_RORE_CIS: Attagene CIS-FACTORIAL HepG2 Assay for human RAR-related Orphan Receptor Element (RORE) (AID 2282959). Particulars: HepG2 Attagene cis-factorial RORE reporter, mRNA; actives raise or lower the signal. Summed up: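 Cells were HepG2 carrying transfected cis-regulated reporter constructs, dosed for 24 hours. Total RNA was reverse-transcribed and reporter cDNA amplified, fluorescently labeled and sized by capillary electrophoresis. Activity was fitted bidirectionally relative to DMSO.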

The nature of assay [6]: ATG_Sox_CIS: Attagene CIS-FACTORIAL HepG2 Assay for human SRY-box transcription factor (SOX) (AID 2282960). Particulars: HepG2 Attagene cis-factorial SOX reporter, mRNA; actives raise or lower the signal. Summed up:
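Transient MRTU transfection of HepG2; 24 h compound incubation; TriZol RNA, oligo(dT) RT, PCR, 6-FAM primer extension, HpaI cut, CE. Bidirectional fit, DMSO = baseline.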

Assay [7] has as its target Transcription factor Sp1 (Homo sapiens) (UniProt P08047). The assay can be described thus: ATG_Sp1_CIS: Attagene CIS-FACTORIAL HepG2 Assay for human Specificity Protein 1 (Sp1) (AID 2282961). Particulars: HepG2 Sp1 cis-reporter transcription, actives raise or lower the signal. In outline:
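Endogenous Sp1 activity was gauged in human liver HepG2 cells bearing transfected reporter units under a cis-regulating promoter. After 24 h dosing, reporter mRNA was quantified by RT-PCR with capillary electrophoresis, and activity fitted bidirectionally versus DMSO.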

A short description of assay [8]: ATG_SREBP_CIS: Attagene CIS-FACTORIAL HepG2 Assay for human Sterol Regulatory Element Binding (SREBP) (AID 2282962). The note with it: HepG2 Attagene cis-factorial SREBP reporter, mRNA; actives raise or lower the signal. In outline: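 mRNA induction of transfected cis-promoter reporters in HepG2 cells, 24 h post-dose. Detection: RT-PCR with 6-FAM-labelled products, HpaI digest, capillary electrophoresis. DMSO served as negative control and baseline.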

The target of assay [9] is Signal transducer and activator of transcription 3 (Homo sapiens) (UniProt P40763). The assay can be described thus: ATG_STAT3_CIS: Attagene CIS-FACTORIAL HepG2 Assay for human Signal Transducer and Activator of Transcription 3 (STAT3) (AID 2282963). The note with it: HepG2, Attagene cis-factorial STAT3 reporter transcription; actives raise or lower the signal. Summed up:
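Endogenous STAT3-responsive cis-element activity was read in transiently transfected HepG2 cells after 24 h treatment. Reporter transcripts were quantified via RT-PCR and capillary electrophoresis, with DMSO as negative control and bidirectional curve fitting.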

Assay [10] can be described thus: ATG_TA_CIS: Attagene CIS-FACTORIAL HepG2 Assay for human TA Basal Promoter (AID 2282964). The note with it: HepG2 Attagene CIS-factorial TA basal promoter reporter; actives raise or lower the signal. In outline: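 Read-out: fluorescent reporter-transcript fragments resolved by capillary electrophoresis after RT-PCR and HpaI digestion. Source: HepG2 cells carrying transiently transfected multi-reporter cis constructs, treated 24 h. Endpoint fitted bidirectionally relative to DMSO.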

Assay [11] in a line: ATG_TCF_b_cat_CIS: Attagene CIS-FACTORIAL HepG2 Assay for human T-Cell-Factor with beta-catenin (TCF/b-cat) (AID 2282965). The note with it: HepG2 TCF/beta-catenin cis-reporter transcription, actives raise or lower the signal. Summed up:
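Endogenous TCF/LEF activity read as reporter transcript level via RT-PCR and capillary electrophoresis fluorescence in transfected HepG2, 24 h exposure; gain or loss of signal fitted against DMSO controls.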

The nature of assay [12]: ATG_TAL_CIS: Attagene CIS-FACTORIAL HepG2 Assay for human TAL Basal Promoter (AID 2282966).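 Further: background control endpoint measuring basal TAL promoter reporter mRNA not a specific factor.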 The note with it: HepG2 Attagene cis-factorial TAL promoter reporter; actives raise or lower the signal. Summed up: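 RT-PCR plus capillary electrophoresis quantifies reporter mRNA induction in transiently transfected HepG2 cells after 24 h chemical treatment. DMSO serves as negative control and baseline for bidirectional fitting.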

A short description of assay [13]: ATG_TGFb_CIS: Attagene CIS-FACTORIAL HepG2 Assay for human Transforming Growth Factor (TGF) (AID 2282967). The note with it: HepG2 Attagene CIS TGFb reporter, mRNA transcription; actives raise or lower the signal. Summed up: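 Transient MRTU transfection of HepG2 (FuGene 6). Dose 24 h. TriZol RNA, oligo(dT) RT, PCR, 6-FAM primer extension, HpaI cut, CE. Bidirectional fit, DMSO = baseline.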

Assay [14] can be described thus: ATG_VDRE_CIS: Attagene CIS-FACTORIAL HepG2 Assay for human Vitamin D Receptor Element (VDRE) (AID 2282968). Particulars: HepG2 VDRE cis-reporter transcription, actives raise or lower the signal. Summed up: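 Reporter mRNA induction, quantified by capillary electrophoresis of fluorescently labelled RT-PCR products, was read 24 h after dosing HepG2 cells carrying transiently transfected cis-regulated reporter units; gain or loss relative to DMSO.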

The target in assay [15] is Nuclear receptor subfamily 1 group I member 3 (Homo sapiens) (UniProt Q14994). The assay can be described thus: ATG_CAR_TRANS: Attagene TRANS-FACTORIAL HepG2 Assay for human Constitutive Androstane Receptor (CAR) (AID 2282969; active means hit-call score of the fitted dose curve at least 0.9, where 1 is the maximum;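 further: activators raise reporter mRNA above DMSO so AC50 marks induction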). Particulars: HepG2 Attagene TRANS-FACTORIAL CAR reporter. Summed up: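 Readout is reporter mRNA induction, quantified by fluorescent primer extension and capillary electrophoresis after RT-PCR. Cells were HepG2 transiently carrying chimeric NR-Gal4 constructs with GAL4-UAS reporters, treated for 24 h; activity scored upward from DMSO.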
Nuclear receptor subfamily 1 group I member 3 (Homo sapiens), sequence (Q14994 whole entry, looked up, the tested form may be a part): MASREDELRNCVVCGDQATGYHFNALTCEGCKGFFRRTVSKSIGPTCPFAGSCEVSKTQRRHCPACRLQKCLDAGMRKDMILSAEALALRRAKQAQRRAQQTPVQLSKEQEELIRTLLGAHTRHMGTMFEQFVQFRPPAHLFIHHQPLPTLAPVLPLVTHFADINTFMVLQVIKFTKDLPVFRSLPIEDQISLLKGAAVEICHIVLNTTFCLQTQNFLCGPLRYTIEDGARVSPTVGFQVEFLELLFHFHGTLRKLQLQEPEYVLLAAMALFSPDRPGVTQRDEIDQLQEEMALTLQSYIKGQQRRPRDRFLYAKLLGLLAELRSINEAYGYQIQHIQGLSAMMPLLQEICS

Assay [16] has as its target Estrogen receptor (Homo sapiens) (UniProt P03372). The assay can be described thus: ATG_ERa_TRANS: Attagene TRANS-FACTORIAL HepG2 Assay for human Estrogen Receptor alpha (ERa) (AID 2282970; active means hit-call score of the fitted dose curve at least 0.9, where 1 is the maximum). The note with it: HepG2 Attagene TRANS ERa GAL4 reporter, mRNA. Summed up:
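Cells: HepG2, transiently transfected. Construct: GAL4-UAS reporter units regulated by exogenous NR-Gal4 chimeras. Time: 24 h. Detection: reporter mRNA by RT-PCR, capillary electrophoresis, fluorescence. Baseline: DMSO, upward fitting.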

For assay [17], the target named is Steroid hormone receptor ERR1 (Homo sapiens) (UniProt P11474). The assay can be described thus: ATG_ERRa_TRANS: Attagene TRANS-FACTORIAL HepG2 Assay for human Estrogen-Related Receptor alpha (ERRa) (AID 2282971; active means hit-call score of the fitted dose curve at least 0.9, where 1 is the maximum). The note with it: HepG2 Attagene TRANS reporter, ERRa transactivation. In outline:
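Reporter transcripts from ERRa-Gal4 chimera activity measured in transiently transfected human HepG2 cells 24 hours after dosing, using RT-PCR with 6-FAM primer extension, HpaI digestion and capillary electrophoresis; DMSO is baseline.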

In assay [18] the target is X-box-binding protein 1 (Homo sapiens) (UniProt P17861). Nature of the assay: ATG_Xbp1_CIS: Attagene CIS-FACTORIAL HepG2 Assay for human X-box Binding Protein 1 (XBP1) (AID 2282972). Particulars: HepG2 XBP1 cis-element reporter, Attagene multiplex; actives raise or lower the signal. Summed up: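 Fluorescence-labelled cDNA fragments from reporter transcripts, separated by capillary electrophoresis, give the signal. Source: HepG2 cells transfected with promoter-driven reporter units, harvested 24 h post-dose. DMSO served as reference for bidirectional curve fitting.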
X-box-binding protein 1 (Homo sapiens), sequence (P17861 whole entry, looked up, the tested form may be a part): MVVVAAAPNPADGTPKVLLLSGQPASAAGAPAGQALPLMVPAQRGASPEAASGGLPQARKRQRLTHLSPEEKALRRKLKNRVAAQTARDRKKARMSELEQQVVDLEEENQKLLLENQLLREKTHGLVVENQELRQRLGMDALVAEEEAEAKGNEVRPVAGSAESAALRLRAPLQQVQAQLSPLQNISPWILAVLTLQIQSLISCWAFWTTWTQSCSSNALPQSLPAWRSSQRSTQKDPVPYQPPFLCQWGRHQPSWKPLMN

Assay [19] can be described thus: ATG_GAL4_TRANS: Attagene TRANS-FACTORIAL HepG2 Assay for GAL4 (Internal Marker) (AID 2282976; active means hit-call score of the fitted dose curve at least 0.9, where 1 is the maximum). Particulars: HepG2 Attagene TRANS GAL4 internal marker reporter. Summed up: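 In transfected human HepG2 liver cells dosed 24 h, GAL4 reporter mRNA serves as a baseline marker. Detection by RT-PCR with fluorescent capillary electrophoresis, activity fitted upward relative to DMSO.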

Assay [20] can be described thus: ATG_M_19_TRANS: Attagene TRANS-FACTORIAL HepG2 Assay for M19 Transcription Factor (Internal Marker) (AID 2282974; active means hit-call score of the fitted dose curve at least 0.9, where 1 is the maximum). The note with it: HepG2 Attagene TRANS-FACTORIAL M19 internal marker reporter. Summed up:
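Cells: human HepG2, transiently transfected with multiplexed reporter transcription units. Exposure: 24 h. Detection: RT-PCR of reporter mRNA with capillary electrophoresis. Analysis: gain-of-signal vs DMSO.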

Records with an inconclusive call do not appear. Calls of active or inactive are those of the source. How the source made its calls, unless noted: active means hit-call score of the fitted dose curve at least 0.9, where 1 is the maximum; inactive means score below 0.9.

Signal transducer and activator of transcription 3 (Homo sapiens), sequence (P40763 whole entry, looked up): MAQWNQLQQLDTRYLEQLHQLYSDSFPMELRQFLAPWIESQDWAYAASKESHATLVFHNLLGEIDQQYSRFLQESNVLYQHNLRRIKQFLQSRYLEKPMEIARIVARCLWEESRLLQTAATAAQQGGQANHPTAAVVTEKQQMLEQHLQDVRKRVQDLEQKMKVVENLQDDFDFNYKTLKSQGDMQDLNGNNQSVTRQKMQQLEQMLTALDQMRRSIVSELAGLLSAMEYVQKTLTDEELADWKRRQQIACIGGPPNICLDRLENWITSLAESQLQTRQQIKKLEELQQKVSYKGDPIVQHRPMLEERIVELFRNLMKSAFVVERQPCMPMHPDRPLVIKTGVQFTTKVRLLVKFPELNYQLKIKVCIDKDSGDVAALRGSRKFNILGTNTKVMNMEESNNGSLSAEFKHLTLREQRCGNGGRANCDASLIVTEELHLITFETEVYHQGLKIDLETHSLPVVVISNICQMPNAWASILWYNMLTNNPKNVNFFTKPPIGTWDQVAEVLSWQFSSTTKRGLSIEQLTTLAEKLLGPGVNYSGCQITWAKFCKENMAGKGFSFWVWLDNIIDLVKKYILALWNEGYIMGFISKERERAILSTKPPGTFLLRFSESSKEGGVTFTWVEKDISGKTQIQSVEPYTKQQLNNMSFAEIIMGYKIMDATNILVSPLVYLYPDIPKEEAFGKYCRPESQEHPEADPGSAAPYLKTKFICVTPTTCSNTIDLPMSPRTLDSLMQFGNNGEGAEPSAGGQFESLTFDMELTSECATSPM
Estrogen receptor (Homo sapiens), sequence (P03372 whole entry, looked up, the tested form may be a part): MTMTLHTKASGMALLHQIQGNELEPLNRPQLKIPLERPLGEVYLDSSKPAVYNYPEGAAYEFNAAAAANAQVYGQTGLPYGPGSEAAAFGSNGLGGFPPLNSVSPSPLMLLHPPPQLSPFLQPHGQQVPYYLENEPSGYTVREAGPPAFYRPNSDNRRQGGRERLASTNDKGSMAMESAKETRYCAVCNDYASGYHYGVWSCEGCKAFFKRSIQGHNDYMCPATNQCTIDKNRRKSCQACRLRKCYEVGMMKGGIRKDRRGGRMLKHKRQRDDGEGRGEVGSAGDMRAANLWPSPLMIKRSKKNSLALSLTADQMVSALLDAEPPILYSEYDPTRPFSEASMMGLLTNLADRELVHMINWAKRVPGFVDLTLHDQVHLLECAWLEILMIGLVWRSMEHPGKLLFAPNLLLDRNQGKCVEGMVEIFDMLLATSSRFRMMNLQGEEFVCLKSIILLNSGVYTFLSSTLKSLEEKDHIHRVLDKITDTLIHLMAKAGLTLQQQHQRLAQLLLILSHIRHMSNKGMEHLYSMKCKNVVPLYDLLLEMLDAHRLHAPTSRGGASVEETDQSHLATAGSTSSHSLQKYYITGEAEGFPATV
Transcription factor Sp1 (Homo sapiens), sequence (P08047 whole entry, looked up): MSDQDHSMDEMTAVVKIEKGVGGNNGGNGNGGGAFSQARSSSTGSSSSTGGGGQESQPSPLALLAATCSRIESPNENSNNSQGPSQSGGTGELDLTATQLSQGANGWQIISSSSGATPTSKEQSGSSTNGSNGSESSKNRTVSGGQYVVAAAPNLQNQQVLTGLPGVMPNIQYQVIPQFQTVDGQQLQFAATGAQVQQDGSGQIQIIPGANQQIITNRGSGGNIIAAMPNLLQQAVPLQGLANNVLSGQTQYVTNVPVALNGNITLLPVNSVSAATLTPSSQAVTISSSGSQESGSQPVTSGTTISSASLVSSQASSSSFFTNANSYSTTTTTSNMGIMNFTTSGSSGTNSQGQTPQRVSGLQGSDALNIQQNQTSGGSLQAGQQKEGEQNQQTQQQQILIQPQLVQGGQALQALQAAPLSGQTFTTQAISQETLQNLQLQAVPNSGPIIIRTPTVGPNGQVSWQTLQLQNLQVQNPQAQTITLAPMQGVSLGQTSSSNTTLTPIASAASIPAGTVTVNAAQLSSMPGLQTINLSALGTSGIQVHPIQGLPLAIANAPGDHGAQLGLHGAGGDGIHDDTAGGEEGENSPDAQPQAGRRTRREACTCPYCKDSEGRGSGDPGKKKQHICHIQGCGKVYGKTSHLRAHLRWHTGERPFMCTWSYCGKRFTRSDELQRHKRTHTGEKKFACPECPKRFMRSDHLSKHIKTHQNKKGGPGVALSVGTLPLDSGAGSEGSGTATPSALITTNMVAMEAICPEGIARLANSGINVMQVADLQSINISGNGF
Paired box protein Pax-6 (Homo sapiens), sequence (P26367 whole entry, looked up): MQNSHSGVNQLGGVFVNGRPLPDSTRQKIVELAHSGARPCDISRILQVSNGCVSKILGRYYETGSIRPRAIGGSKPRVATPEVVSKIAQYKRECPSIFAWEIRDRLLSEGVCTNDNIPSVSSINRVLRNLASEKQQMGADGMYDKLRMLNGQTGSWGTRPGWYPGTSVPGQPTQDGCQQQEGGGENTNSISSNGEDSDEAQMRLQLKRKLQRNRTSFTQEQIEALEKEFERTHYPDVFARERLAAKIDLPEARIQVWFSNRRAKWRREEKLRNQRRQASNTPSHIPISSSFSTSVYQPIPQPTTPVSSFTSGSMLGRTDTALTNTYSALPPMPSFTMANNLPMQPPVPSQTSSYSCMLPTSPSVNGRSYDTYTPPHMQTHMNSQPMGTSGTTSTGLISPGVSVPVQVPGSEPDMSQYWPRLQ
Steroid hormone receptor ERR1 (Homo sapiens), sequence (P11474 whole entry, looked up, the tested form may be a part): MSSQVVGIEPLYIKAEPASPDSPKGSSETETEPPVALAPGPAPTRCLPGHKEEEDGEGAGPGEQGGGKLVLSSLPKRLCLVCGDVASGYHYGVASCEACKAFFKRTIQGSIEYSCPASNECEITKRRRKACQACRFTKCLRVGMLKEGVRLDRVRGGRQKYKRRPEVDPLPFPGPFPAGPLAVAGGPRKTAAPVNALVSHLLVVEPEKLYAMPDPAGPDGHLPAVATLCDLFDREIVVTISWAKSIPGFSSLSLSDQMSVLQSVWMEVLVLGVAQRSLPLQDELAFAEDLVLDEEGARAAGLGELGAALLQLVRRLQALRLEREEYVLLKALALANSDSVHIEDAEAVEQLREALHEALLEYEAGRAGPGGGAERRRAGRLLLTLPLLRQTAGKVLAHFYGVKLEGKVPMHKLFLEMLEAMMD

The AC50 is the midpoint of the concentration-response curve, whichever way the signal moves. `C=CCCCCCCCCC=O`: the outcome in [1], in assay [2], in [5], in [6], in assay [7] and in assay [8] was inactive. The compound was called inactive in assay [9], in assay [10], in assay [11], in assay [12], in assay [13] and in assay [14]. The outcome in assay [15], in [16], in assay [17], in assay [18] and in assay [19] was inactive. Also, the results for the AC50 in assay [3] and in [4] were 100 µM (active) and 64.2 µM (active), respectively.
For `C=C[C@@]1(C)CC(=O)[C@]2(O)[C@@]3(C)[C@@H](O)CCC(C)(C)[C@@H]3[C@H](O)[C@H](OC(C)=O)[C@@]2(C)O1`, the concentration at half-maximal activity (AC50) is 0.803 µM (active) in assay [1], 0.433 µM (active) in [3], 2.1 µM (active) in assay [14] and 2.1 µM (active) in assay [16]. Besides, the result in assay [2], in assay [4], in assay [5], in [6], in assay [7] and in [8] was inactive. The result in [9], in [10], in assay [11], in assay [12], in assay [13] and in assay [18] was inactive.
As for `Oc1ccc(-c2ccccc2)c(Cl)c1`, the result in assay [1], in [2], in assay [3], in assay [6], in assay [7] and in assay [8] was inactive. Besides, the call in assay [10], in assay [11], in assay [12], in [13], in assay [15] and in assay [20] was inactive. The AC50 in [4] is 33.4 µM (active); in [9] it was 54.5 µM (active); in [14], 33.4 µM (active); in [16] it was 9.14 µM (active); in assay [18], 33.4 µM (active).
As for `O=C(Oc1ccccc1)c1ccccc1C(=O)Oc1ccccc1`, the result in [1], in assay [2], in [4], in assay [5], in [6] and in [8] was inactive. Besides, the result in [9], in [10], in [12], in [13], in assay [16] and in [18] was inactive. The compound was classed as inactive in [20] and in assay [19]. Besides, the results for the AC50 in assay [3] and in [11] were 24.6 µM (active) and 51.4 µM (active), respectively.
